Publication PMC5540273 (PLoS ONE, 2017)

Legend:
Settings in all cases: concentration: 1 μM, replicates: in singlicate; n = 1
[1] = system: MET
[2] = system: T1, MINK
T1 construct: gene MINK1

[3] = system: MKK7
[4] = system: MKNK1
[5] = system: MKNK2
[6] = system: T2, MLCK
T2 construct: gene MYLK3

[7] = system: T3, MLK1
T3 construct: gene MAP3K9

[8] = system: MLK2
[9] = system: MLK3
[10] = system: MRCKA
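Further: KINOMEscan kinase panel screen.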

Structure (SMILES)	%Inh [1]	%Inh [2]	%Inh [3]	%Inh [4]	%Inh [5]	%Inh [6]	%Inh [7]	%Inh [8]	%Inh [9]	%Inh [10]
COc1ccc(CNC(=O)NC2CCN(c3ccnc(Nc4ccc(F)cc4)n3)C2)cc1 (centres unmarked) [GSK1379706]	0%	80%	10%	0%	0%	8%	0%	0%	17%	16%
O=c1cc(N2CCOCC2)nc2n(Cc3ccc(F)c(Cl)c3)ccn12 [GSK2297099]	0%	0%	0%	5%	1%	7%	0%	0%	0%	0%
O=C(NCc1cccs1)c1cc(C(=O)c2c(Cl)cccc2Cl)c[nH]1 [GW823670]	5%	0%	0%	0%	0%	0%	10%	13%	0%	0%
Cc1c(Cn2c(C)nn3c(=O)cc(N4CCO[C@H](C)C4)nc23)cccc1C(F)(F)F [GSK2373690]	0%	0%	0%	3%	9%	9%	0%	14%	3%	0%
COc1cc2ncn(-c3cc(OCc4ccncc4)c(C(N)=O)s3)c2cc1OC [GSK336313]	0%	15%	19%	5%	2%	0%	0%	0%	19%	0%
O=C(Nc1n[nH]c2nc(-c3ccccc3)c(Cl)cc12)C1CC1 [SB-734909]	0%	28%	0%	17%	8%	26%	0%	0%	0%	0%
Cc1nn2c(=O)cc(N3CCOCC3)nc2n1Cc1cccc(Cl)c1Cl [GSK2342769]	1%	0%	0%	0%	4%	7%	0%	0%	0%	10%
COC(=O)c1c(-c2ccccc2)c2cc(C)ccc2c(=O)n1Cc1ccccc1	0%	0%	0%	0%	0%	0%	0%	0%	0%	0%
CCCC(=O)Nc1n[nH]c2ncc(-c3cccc4ccccc34)cc12 [SB-642057]	0%	21%	0%	10%	7%	0%	0%	0%	0%	9%
FC(F)(F)c1ccc(-c2ncn(CCCN3CCOCC3)c2-c2ccncc2)cc1 [SB-217780]	4%	0%	0%	16%	58%	0%	0%	2%	5%	0%
COc1cccc(C2=C(Nc3cccc(C(=O)O)c3)C(=O)NC2=O)c1 [SB-390770]	0%	7%	15%	2%	0%	0%	0%	47%	45%	17%
Cc1cccc(-c2cc(-c3c[nH]nc3-c3ccccn3)ccn2)c1 [GW679395]	0%	38%	3%	0%	2%	0%	0%	0%	0%	9%
COc1cc2nccc(Nc3ccc(OCc4ccc(NC(C)=O)cc4)cc3)c2cc1OC.Cl [GW440135]	0%	70%	27%	6%	15%	0%	0%	2%	14%	9%
COC(=O)c1c(-c2ccccc2)c2cc(Br)ccc2c(=O)n1Cc1ccc(S(C)(=O)=O)cc1	2%	10%	19%	8%	0%	3%	1%	0%	0%	0%
COc1cc2ncn(-c3cc(OCc4ccc(S(C)(=O)=O)cc4)c(C(N)=O)s3)c2cc1OC [GW869979]	9%	38%	6%	0%	12%	0%	4%	0%	0%	0%
Cc1ccc(Oc2ccc(Nc3ncnc4cc[nH]c34)cc2C)cn1	4%	10%	0%	34%	41%	0%	5%	19%	1%	0%
CCCNC(=O)Nc1ccc(Oc2ncnc3ccn(C)c23)cc1	8%	1%	0%	23%	0%	0%	6%	6%	0%	3%
CN1C(=O)C(Nc2cc(Cl)c(O)c(Cl)c2)=C(c2ccc(Cl)cc2)C1=O [SB-404321]	0%	0%	0%	38%	19%	0%	0%	0%	0%	5%

Structure (SMILES)	%Inh [1]	%Inh [2]	%Inh [3]	%Inh [4]	%Inh [5]	%Inh [6]	%Inh [7]	%Inh [8]	%Inh [9]	%Inh [10]
COc1ccc(-n2cnc3c(N)ncnc32)cc1 [SKF-97236]	0%	9%	15%	9%	33%	11%	0%	37%	20%	0%
O=C(Nc1n[nH]c2cc(-c3ccccc3F)ccc12)C1CC1 [SB-733371]	0%	69%	10%	0%	18%	29%	0%	5%	0%	0%
Cc1nnc(-c2ccc(C)c(-c3ccc(C(=O)O)cc3)c2)o1 [GW608005]	0%	0%	13%	0%	0%	0%	0%	0%	0%	0%
CCC(=O)c1c(-c2ccccc2)c2cc(Cl)ccc2c(=O)n1Cc1cc(S(C)(=O)=O)n(CCC(C)(C)O)n1	0%	0%	0%	0%	0%	7%	3%	0%	24%	0%
COc1cc2nccc(Nc3cccc(Oc4ccccc4)c3)c2cc1OC.Cl [GW284543]	0%	0%	0%	0%	0%	4%	0%	0%	11%	4%
Nc1nccc2scc(-c3ccc4c(c3)CCN4C(=O)Cc3ccccc3)c12 [GSK2576924]	0%	7%	9%	3%	2%	3%	0%	0%	5%	11%
CCC(=O)c1c(-c2ccccc2)c2cc(Cl)ccc2c(=O)n1Cc1cc(S(C)(=O)=O)n(CC(F)F)n1	6%	0%	0%	0%	0%	0%	42%	0%	0%	0%
COc1ccc(-c2cc3c(C)nc(N)nc3n([C@H]3CC[C@H](OCCO)CC3)c2=O)cn1	0%	1%	0%	0%	0%	17%	0%	0%	3%	0%
COc1ccc(Nc2nccc(N3CCC(NS(=O)(=O)c4ccc(NC(C)=O)cc4)C3)n2)cc1 (centres unmarked) [GSK1379729]	10%	3%	19%	22%	0%	0%	0%	48%	18%	10%
CCc1ccc(-c2ccc3c(c2)-c2nn(C)cc2S(=O)(=O)N3C)cc1	0%	41%	16%	37%	0%	28%	1%	29%	11%	0%
OCCCNc1nccc(-c2c(-c3cccc(C(F)(F)F)c3)nn3cc(C(F)(F)F)ccc23)n1 [GW630813]	0%	0%	15%	0%	0%	0%	0%	0%	0%	0%
COc1cccc(C2=C(N(C)c3ccccc3)C(=O)NC2=O)c1 [SB-334865]	0%	11%	0%	3%	0%	0%	0%	0%	12%	0%
COc1cc(Nc2nccc(N3CCC(NC(=O)C4COc5ccccc5O4)C3)n2)cc(OC)c1OC (centres unmarked) [GSK1379761]	19%	0%	0%	0%	31%	12%	63%	4%	44%	0%
O=C(Nc1n[nH]c2nc(-c3ccccc3)c(Br)cc12)C1CC1 [SB-708998]	0%	6%	0%	7%	1%	21%	0%	18%	22%	0%
COc1cc2ncn(-c3cc(OCCCc4ccccc4)c(C(N)=O)s3)c2cc1OC [GSK205189]	5%	3%	0%	3%	0%	0%	3%	19%	8%	0%
COc1ccc(-c2cc3c(C)nc(N)nc3n([C@H]3CC[C@H](O)CC3)c2=O)cn1	0%	0%	0%	0%	0%	0%	0%	0%	0%	0%
Nc1n[nH]c2ncc(-c3ccccc3)cc12 [SB-517081]	0%	11%	0%	53%	88%	0%	17%	0%	0%	3%
